# Only some compounds are listed: those with a hit (about 0.97% of all), similar ones and a draw of the others.
# CCT chaperon mod: High-Throughput Screening for Modulators of Cytosolic Chaperonin Activity | purified chaperonin ATPase assay, HTRF ADP detection, 30 min | activity change, % (concentration not given with the values), hits read low | 360,000 compounds, 0.3% hits; in the data active = activity change below about -30%; note: % is set by controls: 0 for no effect and ±100 for the full control effect
#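 ATPase activity: ADP formed was measured by HTRF Transcreener (665/615 nm ratio) after 30 min at 37 deg C with 10 uM ATP. Compounds screened at one 76 uM concentration against 40 or 20 nM TRiC in Tris pH 7.4/KCl/MgCl2/DTT buffer.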
# Akt phos inh: HTS Assay for Inhibitors of Akt Phophorylation: Primary Screen; Neuro2A IGF-stimulated pAkt S473 HTRF, 20 min; active compounds read low; activity change, % for hits at 50 µM; 360,000 compounds, 0.32% hits; AID 651550, 2012; in the data active = activity change below about -80%; inconclusive = mostly about -51% to -80%; note: % is set by controls: 0 for no effect and ±100 for the full control effect
#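 Single-point screen (50 µM final compound) in Neuro2A cells stimulated 20 min with 6 nM IGF at 37 deg C. After lysis, Ser473-phosphorylated Akt read by HTRF (ex 330 nm, em 615/665 nm) as the 665/615 ratio.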
# Mm-Cpn inhibitor: Inhibitors of TCP-1 ring complex (TRiC) of Methanococcus maripaludis (MmCpn): qHTS; Chaperonin Mm-Cpn (Methanococcus maripaludis); purified Mm-Cpn ATPase, ADP Transcreener TR-FRET; Potency, µM (highest dose often 76.9 µM), for inactives: at the highest dose activity, negative = inhibition, most hits filed as inhibitors; 330,000 compounds, 0.031% hits; AID 504842, 2011; note: potency is the fitted concentration of half-maximal effect; % is set by controls: 0 for no effect and ±100 for the full control effect; nearly all actives have a fitted effect of over 80% in size
#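 Measured: ADP formation by purified Mm-CPN. Conditions: 25 nM protein, 10 uM ATP, Tris pH 7.4 with Mg2+, K+ and DTT, 37°C for 30 min. Detection: Transcreener HTRF after 30 min at room temperature.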
# Epigenetic reg: Quantitative High-Throughput Screen for Regulators of Epigenetic Control; murine LDR cells, GFP reporter derepression, 30 h; Potency, µM (doses to about 53.9 µM), for inactives: at the top dose GFP activation, usual class: activators; 280,000 compounds, 0.2% hits; AID 1865, 2009; note: potency is the fitted concentration of half-maximal effect; % of control where 0% means no effect; nearly all actives have a fitted effect of over 60% in size
#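 Readout is the number of GFP-expressing murine LDR cells, counted by cytometry following washing. Cells were treated with compound for 30 h at 37 C; the stably integrated CMV-GFP locus is normally silent.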
# uPA generation: qHTS for Inhibitors of Cell Surface uPA Generation; cell surface uPA generation assay, qHTS; Potency, µM (highest dose often 38.3 µM), without a hit: at the highest dose activity change, negative = inhibition, actives largely listed as inhibitors; 330,000 compounds, 0.31% hits; AID 540303, 2011; active = well fitted inhibition curve with a large enough effect; inconclusive = small, poorly fitted or top-dose-only effect; inactive = no such curve, though single readings can be large or run the other way; tested in mouse RAW 264.7 cells; note: potency is the fitted concentration of half-maximal effect; % is set by controls: 0 for no effect and ±100 for the full control effect; nearly all actives have a fitted effect of over 55% in size
# MBNL1 CUG block: qHTS Assay for Inhibitors of MBNL1-poly(CUG) RNA binding; Potency, µM (highest dose often 57.5 µM), inactives show at the highest dose activity change, negative = inhibition, most hits filed as inhibitors; TR-FRET MBNL1-His/biotin-(CUG)12 binding, 665/545 ratio; 280,000 compounds, 0.036% hits; active = well fitted inhibition curve with a large enough effect in the signal ratio, with a control signal flat, not every such curve was filed as active; inconclusive = small, poorly fitted or top-dose-only effect, or effect the other way, or a change in a side signal; inactive = no such curve, though single readings can be large or run the other way; the % refers to the signal ratio; note: potency is the fitted concentration of half-maximal effect; % is set by controls: 0 for no effect and ±100 for the full control effect
# Target sequence (Q9NR56 whole entry, looked up): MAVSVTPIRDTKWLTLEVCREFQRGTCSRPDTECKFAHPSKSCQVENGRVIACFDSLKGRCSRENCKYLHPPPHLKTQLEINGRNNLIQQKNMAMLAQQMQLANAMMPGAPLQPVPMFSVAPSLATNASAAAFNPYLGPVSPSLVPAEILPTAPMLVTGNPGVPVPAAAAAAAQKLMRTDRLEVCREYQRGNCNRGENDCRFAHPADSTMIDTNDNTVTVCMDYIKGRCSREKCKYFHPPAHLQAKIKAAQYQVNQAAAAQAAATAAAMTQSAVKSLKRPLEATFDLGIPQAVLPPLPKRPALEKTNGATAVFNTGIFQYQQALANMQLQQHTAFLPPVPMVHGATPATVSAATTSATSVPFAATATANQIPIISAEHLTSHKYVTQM
#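 Ratiometric TR-FRET (665 over 545 nm, excitation 340 nm) tracks disruption of MBNL1-His/biotin-(CUG)12 complex after 60 min at room temperature, with compounds at 92 nM to 58 uM final.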
# Active calls of the source: *; i = inactive; u = inconclusive; x = no result given; [ ] = dose if it differs, or a comment. Unless noted, calls come from the whole dose curve; as a rule, active = well fitted curve in the direction sought with a large enough effect; inconclusive = small, poorly fitted or top-dose-only effect, or another doubt; inactive = no such curve, though single readings can be large; an effect the other way counts as inactive or inconclusive.
SMILES,CCT chaperon mod,Akt phos inh,Mm-Cpn inhibitor,Epigenetic reg,uPA generation,MBNL1 CUG block
O=C(NCC(O)c1nc2ccccc2[nH]1)c1cc([N+](=O)[O-])ccc1F (stereo not given),-1,i,x,x,x,x
COc1cc2c(cc1OC)C(C)N(C(=O)c1ccc(C)o1)CC2 (stereo not given),-2,i,2%,x,-8%,-10%
CCCn1c(O)c(N=NC(=O)CNC(=O)/C=C/c2ccc(OC)cc2)c2ccccc21,0,i,2%,x,3%,u
NC(=O)C1CCN(c2nc(-c3cccc([N+](=O)[O-])c3)cs2)CC1,x,x,1%,x,x,x
COc1ccc(CN(C)C(=O)/C=C/[C@H]2O[C@@H](n3cnc4c(N)ncnc43)[C@H](O)[C@@H]2O)cc1OC,2,i,x,x,x,x
COc1ccc(C(NC(C)=O)c2cc(Cl)c3cccnc3c2O)cc1 (stereo not given),1,i,-5%,x,6.3µM*,32%
CCOc1ccccc1NC(=O)CNC(=O)Cc1ccccc1,-43*,i,2%,1%,-1%,-5%
COC(=O)/C=C1\N/C(=N\c2nc(C)cc(C)n2)N(c2ccccc2)C1=O,-38*,i,-1%,1%,-11%,10%
COc1ccccc1-c1cc(SC)c(C#N)c(=O)o1,-4,i,-1%,15%,11µM*,7%
O=C(NC1CCCCC1)C(c1ccncc1)N(C(=O)c1ccco1)c1ccc(F)cc1 (stereo not given),0,i,0%,x,3%,-3%
CCN(CC)C(=S)SCC(=O)c1ccccc1,-2,i,1%,-3%,-4%,2%
C=C(C)C(O)/C=C/c1ccc(OC)cc1 (stereo not given),x,x,x,7%[10.1 µM],x,x
CCOC(=O)Nc1ccc2c(c1)N(C(=O)CCN1CCN(CCO)CC1)c1ccccc1S2,1,-124%*,x,x,-6%,x
CCc1sc2nc(SCC(=O)Nc3cc(C)on3)n(-c3cccc(OC)c3)c(=O)c2c1C,-36*,i,-3%,7%,-3%,17%
CO[C@H]1COC(=O)C/C=C\[C@H](C)[C@@H](NS(=O)(=O)c2ccc(C)cc2)COC(=O)C/C=C\[C@@H]1C,x,x,x,0%[10.1 µM],x,x
COc1ccc2c(c1)CCc1c-2n[nH]c1C(=O)O,0,-111%*,1%,0%,4%,6%
Nc1nonc1-n1nnc(C(=O)N/N=C/c2ccccc2Cl)c1CN1CCOCC1,2,i,-1%,x,13%,10%
CSCCC(NC(=O)/C(=C/c1ccco1)NC(=O)c1ccco1)C(=O)O (stereo not given),-38*,i,x,x,4%,x
COc1ccc(OC)c(/C(O)=C/C(=O)C(=O)Nc2cc(C)cc(C)c2)c1,0,-106%*,0%,-1%,-3%,5%
N=c1c(C(=O)NCc2ccco2)cc2c(=O)n3ccccc3nc2n1Cc1ccc(Cl)cc1,-2,i,-2%,7.1µM*,5%,u
COCCn1c(=N)c(C(=O)NC2CCCC2)cc2c(=O)n3cc(C)ccc3nc21,x,x,x,17%,x,x
COc1ccc(-c2ccc3c(c2)S(=O)(=O)c2cccc(C(=O)N4CCN(C5CCCCC5)CC4)c2C3=O)cc1OC,-1,i,0%,x,3.2µM*,x
COCCCN1C(=O)C(O)=C(C(=O)c2ccco2)C1c1ccccc1 (stereo not given),-1,-108%*,-1%,-1%,0%,5%
Oc1ccc(COC2CCCC2)c2cccnc12,x,x,-1%,x,x,x
Cc1cccc(NC(=O)c2ccc(-n3cccn3)c([N+](=O)[O-])c2)c1,2,-116%*,-14%,1%,4%,u
COc1ccc2oc(=O)c(-c3nc4ccc(C)cc4[nH]3)cc2c1,x,x,x,11µM*,x,x
